The structures appear in SMILES notation. Compounds without any hit were thinned out: in the full panel of roughly 83,000, 20% have a hit.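 The test compound was applied at a single concentration to cells in 96-well plates for 48 hours, and percent growth was recorded.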 Values without a mark were called inactive. The source made the active and inactive calls.

This test concerns COLO 205 colon. The experiment in a line: NCI-60 one-dose screen, 48 h (100 = growth as untreated, 0 = no growth, -100 = all killed). The following applies: 10 µM unless noted. As for the experimental part: Cells are grown in 96 well plates and exposed to the test compound for 48 hours. Compounds are tested at a single concentration, which is 10^-5 M for most compounds. The reported endpoint is percent growth (GI% or GIPRCNT), where numbers from 0 - 100% represent growth inhibition, and numbers from -100% - 0 represent cell death. For example, a value of 40 represents 60% growth inhibition. A value of 0 means no net growth occurred over the course of the experiment. A value of -40 indicates 40% of cells at the beginning of the experiment died by the end of the experiment. A value of -100 means all cells are dead at the end of the experiment.
NCI-60 Human Tumor Cell Lines Screen was performed using the standard one-dose NCI protocol, which is described in more detail at https://dtp.cancer.gov/discovery_development/nci-60/default.htm.
Compounds with GIPRCNT values below 10 were considered active. Activity score was based on GIPRCNT using the following formula: […]
Score is 0 for GIPRCNT values of 100 or above, 50 for GIPRCNT values of 0, and 100 for GIPRCNT values of -100.
With `O=S(=O)(Nc1ccccc1)c1ccc(C2CC3(Cl)C(Cl)=C(Cl)C2(Cl)C3(Cl)Cl)cc1` (stereo not given), the growth is 29.2%.
For the compound `CCCCC[C@@H]1Cc2cc(O)c(C(=O)O)c3c2[C@H](C[C@]2(OC[C@@H](CC(=O)[C@@](C)(CC)C(=O)OC)[C@@H]2C)O3)O1`, the growth was 145%.
On to `Cc1cccc(Cl)c1NC(=O)c1ccc2nc(NC(=O)NCCN(C)C)sc2c1`, for which the growth is 45.1%.
Turning to `O=C(O)CCCN1C(=O)/C(=C/C(Cl)=C/c2ccccc2)SC1=S`, the growth was 11.6%.
For the compound `Cc1ccc(-c2nn(-c3ccccc3)cc2C=C2C(=O)ON=C2C(C)C)cc1`, the growth was 114%.
Then `CCCCNC(=O)Oc1ccc(/C(=C(/CC)Cc2ccccc2)c2ccc(OCCN3CCCCCC3)cc2)cc1`, with -75% (active).
Consider `N=C(N)c1ccc(-c2ccc(-c3cc(Cl)cc(Cl)c3)o2)o1`, for which the growth was -81.7% (active).
In the case of `O=C1N[C@@H]2NC(=[N+]3CCOCC3)N[C@@H]2N1`, the growth was 115%.
As to `N#C/C(=C\c1ccc2ccccc2c1)c1cc2ccccc2[nH]1`, the growth is 24.9%.
`COC(=O)c1ccc2c(c1)C(=O)c1c-2n(CCCN)c(=O)c2cc([N+](=O)[O-])ccc12`: the growth is -100% (active).
Consider `O=[N+]([O-])c1ccc(S(=O)(=O)N2CCN(C3=NS(=O)(=O)c4ccccc4N3c3ccccc3)CC2)cc1`, for which the growth was 117%.
For `CCO/C=N/C1=C(C#N)C(c2ccc(OC)cc2)c2sc3c(F)cccc3c2O1` (stereo not given), the growth is 39.2%.
`CCOC(=O)c1cc(-c2ccc([N+](=O)[O-])cc2)n(-c2ccc(C(=O)O)c(O)c2)c1C`: the growth is 99.1%.
`COc1ccc2c(O)c(/C=C3\N=Nc4ccccc43)oc2c1C[C@@H]1CCNC[C@H]1F`: the growth was 58.2%.
Then `Cc1noc(C)c1C(=O)OCc1coc2ccccc2c1=O`, with 66.6%; and `COc1ccc(Cc2cc(-c3ccccc3)nn(Cc3ccccc3)c2=O)cc1OC`, with 9.24% (active).
To `CC(C)(C)n1cc(-c2ccnc(NCCNS(=O)(=O)c3cccc(F)c3)c2)c(-c2ccccc2)n1` belongs 78.3%; to `CCN1CCN(c2cc(C(=O)Nc3nc(-c4cc(OC)c(OC)c(OC)c4)cs3)cc(C(F)(F)F)c2)CC1`, 58.2%.
On to `CS(=O)(=O)Nc1cc(-c2ccc3ncnc(Nc4c(Cl)ccc5c4OCO5)c3c2)cnc1Cl`, for which the growth is -45% (active).
Take `O=C(OCc1ccc2c(Cl)cc(Cl)c(O)c2n1)n1cncn1`: the growth was 96.5%.
Then `O=C(Cn1c(=O)sc2nc3ccccc3nc21)Nc1ncc(Cc2cccc(Cl)c2Cl)s1`, with 95.6%; and `CNC(=O)c1cc(Oc2ccc3c(c2)sc2nc(-c4cc(OC)c(OC)c(OC)c4)cn23)ccn1`, with 16.7%; and `COc1cc(/C=C\c2cc(/C=C\c3ccc(O)c(OC)c3)n(C(=O)COc3ccc(Cl)cc3Cl)n2)ccc1O`, with 82.4%.
Turning to `O=C(NCCCN1CCOCC1)c1cccc(N2C(=O)/C(=C/c3ccc(F)cc3)SC2=S)c1`, the growth is 111%.
Take `C/C(=N/O)c1ccc(F)cc1`: the growth was 90.6%.
In the case of `COc1cc(CNC(=O)/C=C/C=C/c2ccc3c(c2)OCO3)ccc1OCc1cn(-c2ccc(C)c(C)c2)nn1`, the growth was 80.5%.
`O=C1/C(=C/c2ccc(Cl)c(Cl)c2)CN(C(=O)C(Cl)Cl)C/C1=C\c1ccc(Cl)c(Cl)c1`: the growth was -47.1% (active).
With `CCc1n(Cc2ccc3ccccc3c2)cc[n+]1Cc1ccc2ccccc2c1`, the growth was -67.5% (active).
Turning to `O=C(/C=C/c1ccccc1)c1cccc(OCCCOc2cccc(C(=O)/C=C/c3ccccc3)c2)c1`, the growth is 94.1%.
`CC(=O)Nc1nc2ccc(NS(=O)(=O)c3cccc4c(N(C)C)cccc34)cc2[nH]1`: the growth was 65.9%.
To `O=C(Nc1ccc(NC(=O)c2cc(=O)[nH]c3ccccc23)cc1)Nc1cccc(C(F)(F)F)c1` belongs 70.1%; to `Nc1ncnc2c1N=C(c1ccc(Cl)cc1)CC(c1ccc3c(c1)OCO3)N2` (stereo not given), 98.6%.
Turning to `CCOC(=O)C(=Cc1cccc(Br)c1)C(=O)OCC`, the growth was 46.6%.
Turning to `Cc1ccc(-c2cc(-c3ccc(Cl)cc3)nc(NC(=O)c3cccnc3)n2)cc1`, the growth was 109%.
For the compound `COc1cccc([C@H]2c3[nH]c4ccccc4c3C[C@H]3C(=O)N(CCCCCCC(=O)NO)CC(=O)N23)c1`, the growth was 60.2%.
With `CCCCCCNC(=O)Oc1ccc(/C(=C(/C)Cc2ccc(OC)cc2)c2ccc(OCCCN(C)C)cc2)cc1`, the growth was -84% (active).
For the compound `CC1(C)CC[C@]2(C(=O)O)CC[C@]3(C)C(=CC[C@@H]4[C@@]5(C)C/C(=C/O)C(=O)C(C)(C)[C@@H]5CC[C@]43C)[C@@H]2C1`, the growth was 74.9%.
Turning to `O=C(NCCCCNC(=O)OCc1ccc2c(Cl)cc(Cl)c(O)c2n1)OCc1ccc2c(Cl)cc(Cl)c(O)c2n1`, the growth is 96.3%.
On to `Cc1ccccc1/C=C1\CN(C(=O)OC(C)(C)C)C/C(=C\c2ccccc2C)C1=O`, for which the growth was -28.5% (active).
Take `O=C(c1ccc(Cl)cc1)N1CCN(c2ccnc3cc(Cl)ccc23)CC1`: the growth was 101%.

The record behind these values is PubChem BioAssay (NCI).
